The campaign covered roughly 96,000 compounds. About 20,000 (21%) were called active.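 Rule for the calls: active = CYP2C19 inhibition above a set limit at 5 µM in the primary screen (cut at about 50% in these data); inactive = the rest.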 Only a sample is shown.

The assay deals with Cytochrome P450 2C19 (Homo sapiens) (UniProt P33261). Kind of assay: blockers of cytochrome P450 2C19 activity – biochemical, luminescence, ADME assay, primary screen (AID 778).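 Note: plate controls were negative control wells for no effect and 2.5 mM tranylcypromine positive control for full effect.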 The conditions noted are these: CYP2C19 Supersomes, luciferin-H EGE luminescence, 30 min; at 5 µM; active compounds read high.
Chain of Cytochrome P450 2C19 (Homo sapiens) (P33261 whole entry, looked up): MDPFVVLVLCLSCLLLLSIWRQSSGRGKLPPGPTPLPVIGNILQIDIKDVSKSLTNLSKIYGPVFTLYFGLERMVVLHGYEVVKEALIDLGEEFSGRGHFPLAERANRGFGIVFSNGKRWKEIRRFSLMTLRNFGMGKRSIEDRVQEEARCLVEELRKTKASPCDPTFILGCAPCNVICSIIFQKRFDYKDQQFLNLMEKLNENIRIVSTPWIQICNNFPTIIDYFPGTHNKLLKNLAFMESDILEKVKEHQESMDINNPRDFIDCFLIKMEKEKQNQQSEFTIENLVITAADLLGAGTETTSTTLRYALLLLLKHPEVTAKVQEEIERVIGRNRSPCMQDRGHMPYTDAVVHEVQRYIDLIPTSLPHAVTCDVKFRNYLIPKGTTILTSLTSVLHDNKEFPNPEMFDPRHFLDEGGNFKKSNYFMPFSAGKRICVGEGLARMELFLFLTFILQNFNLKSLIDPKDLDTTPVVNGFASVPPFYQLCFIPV
Broadly, the inhibition is the change of the read-out against control, counted positive when it falls. For `CCCc1nc(N2CCN(C)CC2)c2sc(=S)n(-c3ccccc3)c2n1`, the inhibition is 4.4% (inactive).

With `CC(=O)c1nc(N2C(=O)C3CC=C(C)CC3C2=O)sc1C` (stereo not drawn), the inhibition was -13.9% (inactive).

Regarding `Cc1cc2cc3c(cc2nc1SCC(=O)Nc1c(C)cccc1C)CCC3`, the inhibition is 15.7% (inactive).

As to `CCOC(=O)N1CCN(S(=O)(=O)c2cc(Br)cc3c2N(C(=O)C2CC2)CC3)CC1`, the inhibition was 30.1% (inactive).

With `O=C1CSC(c2cccc(F)c2)N1c1ccc(O)cc1` (stereo not drawn), the inhibition was 26.3% (inactive).

For `CN(c1cccc(NC(=O)Nc2ccc(Cl)cc2)c1)S(C)(=O)=O`, the inhibition is 28.5% (inactive).

Consider `COc1ccc(NC(=O)CSc2nc(NS(=O)(=O)c3ccc(C)cc3)cc(=O)[nH]2)cc1`, for which the inhibition was 85.4% (active).

With `CCOC(=O)CSC1=C(C#N)C(c2sccc2C)CC(=O)N1` (stereo not drawn), the inhibition is 22.9% (inactive).

For the molecule `CN(C)S(=O)(=O)c1ccc(NC(=O)COC(=O)c2n[nH]c3ccccc23)cc1`, the inhibition is -17.2% (inactive).

Turning to `COC(=O)c1sccc1N/N=C(\C)c1ccc(F)c(Cl)c1`, the inhibition was -0.3% (inactive).

Regarding `COc1ccc(S(=O)(=O)N2CCC(C(=O)N3CCc4ccccc4C3)CC2)cc1OC`, the inhibition was 53.6% (active).

For `CCn1c(SCC(=O)Nc2cc(C)ccc2C)nnc1-c1cnccn1`, the inhibition is 71.7% (active).

`CCCC(=O)Nc1cccc(-c2cn3ccsc3n2)c1`: the inhibition was -11.8% (inactive).

For the molecule `CSc1cccc(NC(=O)CSc2ccccc2)c1`, the inhibition was 83.5% (active).

As for `CN(CC(=O)NC1CCCCC1)S(=O)(=O)c1ccc(Br)s1`, the inhibition was 11.4% (inactive).

For the molecule `COc1ccc(CNC(=O)C2CCC(CNc3c(N4CCOCC4)c(=O)c3=O)CC2)cc1` (stereo not drawn), the inhibition is -12.8% (inactive).

Consider `CCOC(=O)c1nnn(-c2nonc2OC)c1-c1ccccc1`, for which the inhibition was 60.7% (active).

In the case of `CCSc1nc(=S)n(CC)c(C)c1C(C)=O`, the inhibition is -23.9% (inactive).

For the molecule `Cc1nc(NNC(=O)c2ccccc2)cc(-c2ccccc2)n1`, the inhibition was -0.2% (inactive).

Consider `O=C(C1CCCO1)N1CCC(c2nc3ccccc3[nH]2)CC1` (stereo not drawn), for which the inhibition is 20.9% (inactive).

With `O=S(=O)(Nc1ccccn1)c1ccc(Oc2ccccc2)cc1`, the inhibition was 90.2% (active).

Consider `O=C(/C=C/c1ccco1)Nc1cccc(-c2nc3ccccc3[nH]2)c1`, for which the inhibition is 47.9% (inactive).

As to `CC1=NN(C(=O)c2ccccc2Br)C(O)(c2cccnc2)C1` (stereo not drawn), the inhibition was 16.7% (inactive).

Regarding `COc1cccc(NC(=O)c2ccccc2SC)c1`, the inhibition is 6.7% (inactive).

With `CCc1ccc(NC(=O)CS(=O)CC(=O)NCCCc2ccccc2)cc1` (stereo not drawn), the inhibition was 2.7% (inactive).

As for `Cc1cc(C)cc(N(CC(=O)NCC2CCCO2)S(=O)(=O)c2c(C)noc2C)c1` (stereo not drawn), the inhibition was 82.9% (active).

For `O=C(NC1CCCCC1)N1CCc2[nH]c3ccccc3c2C1`, the inhibition is 44.1% (inactive).

As to `CCNC(=O)c1sccc1-n1cccc1`, the inhibition was 16.3% (inactive).

Consider `N#CCCN(CCC#N)c1nnc(-c2ccccc2)s1`, for which the inhibition is 29% (inactive).

Regarding `COC(=O)C1C(=O)NCC1c1ccc(C)cc1` (stereo not drawn), the inhibition was 10.9% (inactive).

`Cc1cccc(C(=O)Nc2ccc(CC(=O)O)cc2)c1`: the inhibition was -0.6% (inactive).

On to `Cc1ccccc1-c1ccc(Nc2ccc(C(=O)N3CCOCC3)cc2)nn1`, for which the inhibition was 34.2% (inactive).

As to `COc1ccc(C(=O)/C=C/Nc2ccccn2)cc1`, the inhibition was 46.4% (inactive).

For `COCc1nnc(NC(=O)CS(=O)(=O)Cc2ccccc2)s1`, the inhibition is 1.9% (inactive).

Take `O=C(Nc1ccn(Cc2ccc(F)cc2)n1)c1ccncc1`: the inhibition was 97.8% (active).

For the molecule `Cc1ccc(-c2csc(N(Cc3ccco3)C(=O)c3cccs3)n2)cc1`, the inhibition is 68.5% (active).

Turning to `O=[N+]([O-])c1c(NCCO)cc(Sc2nc3ccccc3s2)c2nonc12`, the inhibition is 28.1% (inactive).

As to `CC(=O)Nc1ccc(N2CCOCC2)c(C(=O)Nc2cccc(C)c2)c1`, the inhibition is 53.3% (active).

On to `Cc1noc(NS(=O)(=O)c2ccc(N3CC(O)=C(c4ccccc4)C3=N)cc2)c1C`, for which the inhibition is -16.7% (inactive).

Regarding `Cc1cc2ccccc2n1CCNC(=O)COc1ccc2ccccc2c1`, the inhibition is 14.5% (inactive).

In the case of `O=C(CN1CCSCC1)N/N=C/c1ccc(F)cc1`, the inhibition is 16.6% (inactive).

With `CCn1cc(C(=O)NCc2ccc3c(c2)OCO3)c2cc(OC)c(OC)cc2c1=O`, the inhibition is 15.2% (inactive).

For the molecule `CCn1c(=O)cc(OCC(=O)NCCCN2CCN(c3cccc(Cl)c3)CC2)c2ccccc21`, the inhibition was 26.7% (inactive).

In the case of `O=C(Nc1ccc(Cl)c(Cl)c1)N1CC=C(c2ccccc2)CC1`, the inhibition was 28.4% (inactive).

As to `Cc1ccc2oc(=O)c3cnn(CC(=O)N(Cc4ccco4)C4CCCCC4)c3c2c1`, the inhibition was 7.4% (inactive).

Turning to `CCN1CCCC1CNc1ncnc2c1[nH]c1ccc(F)cc12` (stereo not drawn), the inhibition was 14.6% (inactive).

As for `CCS(=O)(=O)Nc1cc(C(=O)OC)ccc1C(=O)OC`, the inhibition was 49.8% (inactive).

Consider `O=c1c2c(nc3n1CCCCC3)sc1c(O)cccc12`, for which the inhibition was 72.2% (active).

Take `Cn1nc([N+](=O)[O-])nc1Sc1ccc(C(C)(C)C)cc1`: the inhibition is 97.1% (active).

With `CCNc1nc(SCCOc2ccccc2)nc(N(C)C)n1`, the inhibition was 12.3% (inactive).

Regarding `Cc1nnsc1S(=O)(=O)Cc1ccccc1Cl`, the inhibition was 56.2% (active).

On to `Cc1ccc(S(=O)(=O)Nc2ccccc2CNc2c(C)n(C)n(-c3ccccc3)c2=O)cc1`, for which the inhibition was 95.6% (active).

Consider `Cc1cccc(N2C(=O)c3cccnc3C2=O)c1`, for which the inhibition is 10.5% (inactive).

Consider `O=c1cc(N2CCN(Cc3ccccc3)CC2)c(-c2ccccc2)n[nH]1`, for which the inhibition was 19% (inactive).

Regarding `CCN(CC)C(=O)CSC1c2ccccc2C(=O)N1c1ccccc1` (stereo not drawn), the inhibition was 49.3% (inactive).

In the case of `COc1ccc(NS(=O)(=O)c2ccc(NC(=O)C(C)(C(F)(F)F)C(F)(F)F)cc2)nn1`, the inhibition was -7.1% (inactive).

On to `CC(NC(=O)c1ccc(Cl)cc1)C(=O)N1CCCCC1` (stereo not drawn), for which the inhibition is 77.5% (active).

On to `Cc1ccc2cc(C#N)c(SCC(=O)NCC3CCCO3)nc2c1C` (stereo not drawn), for which the inhibition is -2.3% (inactive).

Source of the values: PubChem BioAssay AID778 (Sanford-Burnham Center for Chemical Genomics, 2007).
